Measured values reported in PubChem BioAssay (Tox21).
Inconclusive results are not listed. Values without a mark were called inactive. Calls of active or inactive are those of the source. The call rests on the fitted dose curve.

These compounds were tested against Muscarinic acetylcholine receptor M1 (Homo sapiens) (UniProt P11229) (assay: Cholinergic receptor muscarinic 1 (CHRM1) small molecule antagonists, cell-based qHTS assay (AID 1963588; further: nearly all actives have a fitted effect of over 40% in size)). Details: CHRM1-CHO antagonist mode, calcium flux fluorescence; series mostly up to 61.5 µM; activity, negative = inhibition: at the top concentration.
From the text: National Center for Advancing Translational Sciences [NCATS]
Division of Preclinical Innovation [DPI]
U.S. Environmental Protection Agency [EPA]
National Institutes of Environmental Health Sciences [NIEHS]
National Toxicology Program [NTP]
U.S. Food and Drug Administration [FDA]
The CHRM1 is a muscarinic receptor. This receptor plays a crucial role in learning and memory processes and has long been identified as a promising therapeutic target for the improvement of cognitive decline in Alzheimer's disease (AD). The CHRM1-CHO cell line stably expressing human muscarinic acetylcholine receptor M1 (CHRM1) can be used for screening agonists and antagonists of interactions between CHRM1 and its ligands. The CHRM1-CHO Calcium Flux Assay is a homogeneous fluorescence-based assay for detecting the intracellular calcium level using FDSS kinetic plate reader system.
Tox21 Assay Protocol Summary:
CHRM1-CHO cells were dispensed at 1000 cells/3uL/well in 1536-well black-clear bottom plates using a Multidrop Dispenser. After the assay plates were incubated at a 37 C/5% CO2 incubator for 18 h, 3 uL of Dye Loading Buffer was transferred to the assay plate by a Flying Reagent Dispenser. The assay plates were incubated at 37 C for 1h. For antagonist mode, 23 nL of compounds dissolved in DMSO, positive controls or DMSO only was transferred to the assay plate by a pin tool. After 5 min incubation at room temperature, 1.5 uL of acetylcholine at 50nM was added to each well. The fluorescence intensity in the plates was measured using FDSS 7000EX kinetic plate reader for 3 min at 1 sec intervals. Each test compound was measured at 15 concentrations in three independent runs.
On the % scale 0 is the no-effect control and ±100 the full control effect; potency means the concentration at half of the fitted maximal effect.

Sequence of Muscarinic acetylcholine receptor M1 (Homo sapiens) (P11229 whole entry, looked up): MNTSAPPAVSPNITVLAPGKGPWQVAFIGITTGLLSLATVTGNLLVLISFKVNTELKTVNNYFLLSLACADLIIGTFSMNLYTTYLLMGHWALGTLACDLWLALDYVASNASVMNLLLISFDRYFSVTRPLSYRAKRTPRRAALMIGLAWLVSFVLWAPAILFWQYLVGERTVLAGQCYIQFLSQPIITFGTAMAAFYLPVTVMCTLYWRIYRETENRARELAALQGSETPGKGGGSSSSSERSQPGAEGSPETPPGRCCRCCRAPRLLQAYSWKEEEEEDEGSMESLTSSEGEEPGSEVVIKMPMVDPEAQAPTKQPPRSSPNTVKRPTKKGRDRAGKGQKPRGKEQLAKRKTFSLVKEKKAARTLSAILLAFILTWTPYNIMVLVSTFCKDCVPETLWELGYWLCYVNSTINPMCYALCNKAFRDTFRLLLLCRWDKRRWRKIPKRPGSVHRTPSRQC

Compound	activity, negative = inhibition	Potency
COc1cc(C(=O)NCc2ccc(OCCN(C)C)cc2)cc(OC)c1OC	20.1% [at 28.3 µM]	
C[Si](C)O[Si](C)C	-1.77%	
O=c1[nH]c(=O)c2ccccc2o1	2.48% [at 28.3 µM]	
O=Cc1ccc(F)cc1	-7.41%	
CC(C)CC(=O)O	-5.61%	
Nc1cc([N+](=O)[O-])ccc1O		inactive
CC(=O)OC[C@H]1O[C@@H](OC(C)=O)[C@H](OC(C)=O)[C@@H]1OC(C)=O	5.93% [at 28.3 µM]	
CC(=O)OCCN(CCOC(C)=O)c1ccc(N=Nc2ccc([N+](=O)[O-])cc2C#N)cc1	-15.4%	
C=CCOC(=O)CCCCCC	3.8%	
CC(=O)c1ccc(O)c(C(N)=O)c1	3.17% [at 28.3 µM]	
NS(=O)(=O)c1ccc(N2CCCCS2(=O)=O)cc1	16.1% [at 28.3 µM]	
Cc1sccc1Br	27.5% [at 28.3 µM]	
CC(C)(C)c1ccc(CCC=O)cc1	-13.7%	
CC(=O)N(O)CCCCCNC(=O)CCC(=O)N(O)CCCCCNC(=O)CCC(=O)N(O)CCCCCN	12.1% [at 28.3 µM]	
CC12CC3CC(C)(C1)CC(N)(C3)C2	-7.66% [at 28.3 µM]	
CC1=C(O)C(=O)OC1C (stereo not given)	-0.67%	
C1COC1	3.79%	
CCCCCCCCCCCCCCO		inactive
CCC(=O)OC/C=C(\C)CCC=C(C)C	0.584%	
NS(=O)(=O)c1cc2c(cc1Cl)NC(C1CC3C=CC1C3)NS2(=O)=O (stereo not given)	14.7% [at 28.3 µM]	

Compound	activity, negative = inhibition	Potency
O=C(O)CONC(=O)c1ccccc1	-5.59%	
C[Si](C)(C)Cl	5.52%	
O=[N+]([O-])c1ccc(Oc2ccc([N+](=O)[O-])cc2)cc1	-23.5%	
COC(=O)c1ccc2cc(C(=O)OC)ccc2c1	-8% [at 12.6 µM]	
Cc1cccc(N)n1	3.85%	
CCN(CC)S(=O)(=O)c1ccc(C(=O)O)cc1	-0.807% [at 28.3 µM]	
CCOC(=O)O[C@]1(C(=O)OCCl)CC[C@H]2[C@@H]3CCC4=CC(=O)C=C[C@]4(C)[C@H]3[C@@H](O)C[C@@]21C	16.4% [at 28.3 µM]	
CC(C)C(=O)c1ccccc1	36%	
N#[N+]c1ccc2c(S(=O)(=O)[O-])cccc2c1O	-1.65%	
COc1ccc(C)cc1	25.4%	
CCN1CCCC(OC(=O)C(c2ccccc2)c2ccccc2)C1 (stereo not given)		4.1 µM (active)
CC1(C)[C@H](C(=O)OCc2cccc(Oc3ccccc3)c2)[C@@H]1C=C(Cl)Cl	-6.78%	
O=C(NCN1CCOCC1)c1cnccn1	-10.6% [at 28.3 µM]	
CCOC(=O)c1cc(=O)c2c(OCC(COc3cccc4oc(C(=O)OCC)cc(=O)c34)OC(=O)[C@@H](N)CCCCN)cccc2o1	-10.6% [at 28.3 µM]	
O=C[C@H](O)[C@H](O)[C@H](O)CO	8.3%	
CCCCC(CC)CCC(CC(C)C)OS(=O)(=O)O (stereo not given)	0.618%	
NCCc1ccc(O)c(O)c1		inactive
[Cl][Dy]([Cl])[Cl]	15.6%	
CCCCSCCCC	0.0217%	
Cc1cc(C)c(C(=O)O)c(C)c1	-15.6%	
